Laboratory results as given in PubChem BioAssay (NCI).
This is part of a sample that, as a whole, favours compounds with a hit. Of some 79,000 tested, about 15% had one in any assay. Calls of active or inactive are those of the source. No stated cut-off is given here; in the data, active means growth inhibition above about 70%; inactive means the rest.

Assay: NCI Yeast Anticancer Drug Screen. Data for the sgs1 mgt1 strain (AID 161);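 further: 0% = growth of cultures given vehicle only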
Conditions: S. cerevisiae sgs1 mgt1 strain, at 50.0 µM, hits give high values
Summary of the method: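 Genetically altered yeast, compound exposure, growth inhibition relative to vehicle.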

Structure (SMILES)	growth inhibition
CCOC(=O)c1csc(N)n1	-15.1% (inactive)
CS/C(=C\c1ccc2ccccc2[n+]1C)N1CCN(CCCO)CC1	9.95% (inactive)
COc1ccc(Cc2ccc(OC)c3ccccc23)c2ccccc12	4.3% (inactive)
Cn1c(N(CCO)CCO)cnc1[N+](=O)[O-]	-21.8% (inactive)
Cc1cc(S(=O)(=O)NC(=NCC(=O)NN)NN)c(S)cc1Cl	-16.6% (inactive)
C=CCN1C(=O)c2ccccc2C1=O	11.6% (inactive)
OCC1OC(n2ncc3c(Nc4ccccc4)ncnc32)C(O)C1O (stereo not given)	6.75% (inactive)
COc1ccc([N+](=O)[O-])c(OC)c1	-30.9% (inactive)
O=C1C(=O)c2ccccc2C(O)=C1CC=C(Cl)Cl	-5.6% (inactive)
CC(=O)SCC(C)CCl (stereo not given)	-30.9% (inactive)
Cc1ccnc(N=C(N)Nc2cc(C)ccn2)c1	13.1% (inactive)
Nc1c(Cl)ncnc1Cl	-16.4% (inactive)
CCOC(=O)C1OC1(C)c1ccc(Cl)cc1 (stereo not given)	-0.7% (inactive)
CCC(=O)Oc1cc(C(C)(C)C)c(OC(=O)CC)cc1C(C)(C)C	10.6% (inactive)
COc1cc(Cc2cc(OC)c(OC)c(OC)c2)ccc1O	-8.5% (inactive)
O=C(O)C(Nc1ccccc1)c1ccccc1 (stereo not given)	9.45% (inactive)
COc1cc2nccnc2c(N)c1OC	7.75% (inactive)
CC(C)CC(O)CC(C)C	-0.75% (inactive)
N#CCCCCCCC(N)=O	6.4% (inactive)
CCOP(=O)(OCC)/C(C#N)=C/c1cnc(-c2ccccc2)[nH]1	-32.8% (inactive)
